We go through 13 compounds from PubChem BioAssay AID2283234 (EPA ToxCast).

Records with an inconclusive call do not appear. The source made the active and inactive calls. How the source made its calls: active means hit-call score of the fitted dose curve at least 0.9, where 1 is the maximum; inconclusive means response in the unintended direction; inactive means score below 0.9.

This assay concerns the target human Dual Specificity Styrosine-Phosphorylation-Regulated Kinase 1A (DYRK1a), DYRK1A (gene 1859) (UniProt Q13627). Description: NVS_ENZ_hDYRK1a: NovaScreen (NVS) Enzymatic Assay for human Dual Specificity Styrosine-Phosphorylation-Regulated Kinase 1A (DYRK1a). As for the experimental part:
NVS_ENZ_hDYRK1a is a biochemical, single-readout assay that uses extracted gene-proteins in a cell-free assay. Measurements were taken 1 hour after chemical dosing in a 96-well plate.NVS_ENZ_hDYRK1a is one of one assay component(s) measured or calculated from the NVS_ENZ_hDYRK1a assay. It is designed to make measurements of enzyme activity, a form of enzyme reporter, as detected with fluorescence intensity signals by Fluorescence and electrophoretic mobility shift technology.Data from the assay component NVS_ENZ_hDYRK1a was analyzed into 1 assay endpoint. This assay endpoint, NVS_ENZ_hDYRK1a, was analyzed in the positive analysis fitting direction relative to DMSO as the negative control and baseline of activity. Using a type of enzyme reporter, loss-of-signal activity can be used to understand changes in the enzymatic activity as they relate to the gene DYRK1A. Furthermore, this assay endpoint can be referred to as a primary readout, because this assay has produced multiple assay endpoints where this one serves a enzymatic activity function. To generalize the intended target to other relatable targets, this assay endpoint is annotated to the kinase intended target family, where the subfamily is dual-specific kinase.
Binding assays used specific radioligands (tritiated, iodinated) with non-radioactive competitive displacement ligands in agonist or antagonist protocols (as indicated) and various reference compounds and inhibitors to titrate specific binding to receptors and transporters. Most enzyme assays (CYPs, kinases, phosphatases, proteases, HDACs) used recombinant protein and specific substrates (fluorescence mostly, some colorimetric and radioactive) and inhibitors, followed by a biochemical separation of substrate and product. All assays for the biochemical HTS were initially run in duplicate at a single concentration (10 uM for CYP450 assays and 25 uM for all others). […] Each assay was run with positive and negative controls, and concurrent controls on every plate. The follow-up (secondary) screen tested active chemical-pairs in concentration series, as well as a few additional assays not tested in the primary screen, some selected negative inactives, and several cases re-run in the concentration series for confirmatory purposes.
Take `CNC(=O)ON=C(SC)C(=O)N(C)C`: the compound was classed as inactive. In the case of `CCCCOC(=O)c1ccccc1C(=O)OCCCC`, the call was inactive. As for `COP(N)(=O)SC` (stereo not drawn), the compound was classed as inactive. A word on the AC50: it is the midpoint of the concentration-response curve, whichever way the signal moves. Turning to `O=C(Nc1ccccc1)Nc1ccnc(Cl)c1`, the AC50 is 25 µM (active).

On to `COc1cc(OC)nc(NC(=O)NS(=O)(=O)c2cc(NC=O)ccc2C(=O)N(C)C)n1`, for which the result was inactive.

As to `CN(C)[C@@H]1C(=O)C(C(N)=O)=C(O)[C@@]2(O)C(=O)C3=C(O)c4c(O)cccc4[C@@](C)(O)[C@H]3[C@H](O)[C@@H]12`, the half-maximal activity concentration (AC50) was 16.7 µM (active). As to `N#Cc1c[nH]cc1-c1cccc2c1OC(F)(F)O2`, the call was inactive. For `Nc1c(Cl)cc([N+](=O)[O-])cc1Cl`, the AC50 was 14.7 µM (active). On to `N#Cc1c(Cl)c(Cl)c(Cl)c(C#N)c1Cl`, for which the outcome was inactive. For `CC1=NNC(=O)N(/N=C/c2cccnc2)C1`, the AC50 is 13.5 µM (active).

For `O=C(Nc1ccccc1)Nc1cnns1`, the outcome was inactive. Take `O=C(O)c1nc(Cl)ccc1Cl`: the call was inactive. The same measure, in the same setting: the entry for `CCN(CC)C(=O)SCc1ccc(Cl)cc1` is “inactive”.
